# Dyrk1A ADPGlo: blocks rat Dyrk1A kinase activity | Q63470 | ADP-Glo luminescence, NFATc1 peptide | inhibition, % at 12.5 µM | 0.43% of 310,000 active; in the data active = inhibition above about 50%;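 also: plate controls were vehicle with enzyme for no effect and no enzyme for full effect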
# GC-A act: GC-A (human) enzyme activation; 0.14% of 370,000 active; HEK293 GC-A cells, cGMP TR-FRET, EC30 ANP; 0% at EC30 ANP, 100% saturating ANP; activation, % at 10 µM; P16066; in the data active = activation above about 40%
# Target sequence (P16066 whole entry, looked up): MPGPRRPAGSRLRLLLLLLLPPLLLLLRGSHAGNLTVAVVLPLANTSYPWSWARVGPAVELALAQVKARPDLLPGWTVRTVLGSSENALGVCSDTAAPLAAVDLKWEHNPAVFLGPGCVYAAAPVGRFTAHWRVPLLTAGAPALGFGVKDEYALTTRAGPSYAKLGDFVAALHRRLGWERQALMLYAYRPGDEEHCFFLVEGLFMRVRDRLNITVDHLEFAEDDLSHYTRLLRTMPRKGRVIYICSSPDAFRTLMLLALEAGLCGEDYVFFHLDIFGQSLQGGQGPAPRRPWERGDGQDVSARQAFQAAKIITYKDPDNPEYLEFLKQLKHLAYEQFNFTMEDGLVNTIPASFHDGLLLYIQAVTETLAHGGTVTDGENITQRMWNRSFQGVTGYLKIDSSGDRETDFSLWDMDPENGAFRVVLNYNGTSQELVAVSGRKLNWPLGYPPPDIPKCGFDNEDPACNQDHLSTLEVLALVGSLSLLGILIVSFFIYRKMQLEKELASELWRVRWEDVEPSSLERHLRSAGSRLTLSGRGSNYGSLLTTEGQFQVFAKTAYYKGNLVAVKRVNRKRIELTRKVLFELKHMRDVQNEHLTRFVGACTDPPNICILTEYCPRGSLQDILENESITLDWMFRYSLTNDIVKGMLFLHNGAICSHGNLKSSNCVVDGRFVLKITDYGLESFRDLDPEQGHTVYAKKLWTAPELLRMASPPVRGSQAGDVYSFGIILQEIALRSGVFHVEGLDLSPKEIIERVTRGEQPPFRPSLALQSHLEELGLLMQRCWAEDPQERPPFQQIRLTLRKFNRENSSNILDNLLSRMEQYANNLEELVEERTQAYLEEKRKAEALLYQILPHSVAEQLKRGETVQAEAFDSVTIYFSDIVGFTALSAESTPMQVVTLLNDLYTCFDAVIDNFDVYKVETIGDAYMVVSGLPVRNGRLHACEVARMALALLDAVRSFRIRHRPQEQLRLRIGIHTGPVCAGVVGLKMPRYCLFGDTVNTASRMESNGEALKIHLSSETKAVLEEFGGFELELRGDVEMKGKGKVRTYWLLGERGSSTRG
# NPR2 activator: GC-B (human) receptor activation; HEK293-GC-B cells, CNP EC30, cGMP TR-FRET; 0% at EC30 CNP, 100% saturating CNP; activation, % at 10 µM; 0.11% of 370,000 active; AID 1920062;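 active = activation at 10 µM reaching about 35% in either raw or pattern-adjusted values, limit read from the data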
# aDG glyco act: alpha-DG glycosylation activation | Pro5-aDG cells, alpha-DG glycosylation AlphaScreen (IIH6); 0% Pro5, 100% B10-LARGE cell signal | activation, % at 10 µM | 0.22% of 360,000 active | AID 624168;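 active = activation of at least 8% versus controls, or a plate z-score of at least 8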;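 also: Pro5 are CHO cells carrying HIG-tagged alpha-DG that lacks glycosylation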
# HSF1 activator: increases HSF-1 driven luciferase reporter signal; NIH3T3-HGL HSF-1 luciferase reporter, MG132, 8 h; 100% = twice DMSO control signal; activation, % at 9 µM; AID 504408; 1.7% of 300,000 active;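 active = mean replicate activation of at least 50% with a set share of replicates each reaching 50%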;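 also: 0% = median of the neutral control wells and 100% = twice that signal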
# HSF1 inhib: HSF1 inhibition. activity change, negative = inhibition, % at 7.5 µM (by protocol). AID 2098. NIH3T3-HGL HSE-luciferase, MG132-induced, luminescence 8 h; active compounds read low. 0.77% of 300,000 active;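 active = more than half of replicate wells show activity change below -50%, luminescence cut by over half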;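 also: luciferase reports HSF-1 transcriptional activity via heat shock element; 0% = median of DMSO wells and -100% = zero luminescence signal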
# * hit, by the source's call; ? = inconclusive; . = no result shown. Most compounds without a hit are left out; they make up all but 2.5% or so of the library.
SMILES,Dyrk1A ADPGlo,GC-A act,NPR2 activator,aDG glyco act,HSF1 activator,HSF1 inhib
COc1ccc(-c2cn3cccc(C)c3n2)cc1Br,8,1,-3,1,62*,41
CC(=O)Nc1ccc(NC(=O)COc2ccc(Br)cc2C)cc1,-1,2,4,0,17,4
COc1ccc(CCNC(=O)Cn2cnc3sc(C)c(-c4ccc(F)cc4)c3c2=O)cc1OC,-5,-6,-1,0,-3,6
O=C(Nc1ccc(Cl)cc1Cl)c1ccc2c(=O)n3c(nc2c1)CCC3,13,-1,-6,0,37,27
COc1ccc(C2CC3CC(c4ccccc4)N2O3)cc1 (stereo unspecified),0,4,-10,0,17,4
Cc1cc(CN2CCC(n3nccc3NC(=O)c3ccccc3C)CC2)n[nH]1,-1,3,1,1,-2,-9
COc1ccc(-c2nc3n(n2)C(c2ccccc2)C2=C(CCCC2=O)N3)cc1OC (stereo unspecified),0,-19,-11,0,-68,-57*
Cc1ccc2nc(-c3ccc(F)cc3)c(Cc3ccsc3)n2c1,.,1,1,.,.,.
CCOC(=O)c1ccc(COc2ccc(C(C)C)cc2)o1,-5,-1,-1,0,54*,25
O=C(N/N=C/c1cccnc1)c1ccc2c(c1)OCO2,1,6,5,0,-67,-59*
CCCNC(=O)c1ccc(N2CCC3(CC2)CC(c2cccc(Br)c2)=NO3)c(NC(=O)c2c(Cl)cccc2Cl)c1,12,-1,-5,0,-18,-6
Cn1c(=O)c2c(nc(Oc3cccc(O)c3)n2C)n(C)c1=O,-3,-1,0,0,-80,-77*
COc1ccc2nc(SCC(=O)Nc3ccc4c(c3)OCCO4)[nH]c2c1,4,0,-11,0,-59,-53*
FC(F)(F)Oc1ccc(Nc2nc3ccccc3o2)cc1,1,4,-4,0,78*,45
CC(=O)Oc1ccc(C(=O)Cc2ccc3ccccc3n2)c(O)c1C,5,-3,-1,2,76*,47
O=C(/C=C/c1ccc(S(=O)(=O)N2CCOCC2)cc1)NC(=S)Nc1ccc(N2CCOCC2)cc1,8,2,-2,0,18,0
Cc1cc(C)nc(SCC(=O)N/N=C\C(Br)=C\c2ccccc2)n1,11,2,-4,0,?,27
CC1(C)CC(NC(=O)c2cc(COc3cccc(C(F)(F)F)c3)on2)CCO1 (stereo unspecified),1,2,3,1,19,9
CC1Cc2ccccc2N1C(=O)C12CCC(C)(C(=O)C1)C2(C)C (stereo unspecified),1,-4,1,0,-71,-63*
O=C(O)CCN=CC1=C(O)CC(c2ccccc2)CC1=O (stereo unspecified),-1,2,0,0,-13,-8
CC(C)(C(=O)N1CCC1(C)C(=O)NS(=O)(=O)c1ccccc1Cl)c1ccccc1 (stereo unspecified),.,1,3,0,.,.
CCc1ccc(/C=C\C(=O)N2CCCC2)cc1,2,-3,-5,0,7,11
NC(=O)c1ccc(NC(=O)Nc2ccc3c(c2)OCO3)cc1,4,1,3,0,58*,16
Cc1cc(-c2nnc(SCC(=O)Nc3ccccc3C(F)(F)F)o2)c(C)n1-c1ccccc1,.,0,4,0,-59,-56*
COc1cc(NC(=O)c2ccc(F)cc2)c(OC)cc1Cl,1,-7,2,0,-11,-3
SMILES,Dyrk1A ADPGlo,GC-A act,NPR2 activator,aDG glyco act,HSF1 activator,HSF1 inhib
CC1SC(=Nc2ccccc2)N(S(=O)(=O)c2ccccc2)C1=O (stereo unspecified),-5,4,3,0,-18,-1
COc1ccc(Nc2ncnc3c2oc2ccccc23)cc1,9,2,1,0,56*,25
COC(=O)c1ccc2nc(-c3ccc(C)cc3)c(Cc3ccc(C)cc3)n2c1,.,34,50*,1,.,.
CC(C)CNc1ncnc2c1ncn2[C@H]1CN(Cc2cccc3ccccc23)C[C@@H](CO)O1,.,1,-3,0,.,.
CC(=O)Nc1ccc(S(=O)(=O)Nc2cccc(-c3nc4cc(C)ccc4o3)c2)cc1,-3,-1,-5,3.9*,-6,4
CC(=O)Nc1cccc(C(=O)N/N=C/c2cccnc2)c1,5,-1,2,0,-1,-2
CC(=O)Oc1cccc(N2C(=O)C3C4C=CC(C4=C(C)C)C3C2=O)c1 (stereo unspecified),0,0,2,0,8,-7

# Screening results (PubChem BioAssay)
